Most compounds without a hit are left out; they make up all but 2.8% or so of the library.
PAFAH2 FP inh: PAFAH2 (human) inhibition; Q99487; recombinant PAFAH2, FP-rhodamine activity probe, fluorescence polarization; inhibition, % at 3.39 µM; hit rate 0.99% among 340,000; AID 492956;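 active = inhibition above the mean over all tested compounds plus 3 SD, cut at about 30% in these data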;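 note: inhibitors block probe labeling of enzyme so polarization drops; 0% = enzyme with DMSO and 100% = wells lacking PAFAH2 protein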
PAFAH1B2 inh: blocks human PAF acetylhydrolase 1b catalytic subunit 2; hit rate 1.2% among 340,000; inhibition, % at 3.39 µM; recombinant PAFAH1B2, FP-rhodamine activity probe, fluorescence polarization;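 active = inhibition above the mean of all tested compounds plus 3 SD, cut at about 24% in these data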;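 note: 0% = enzyme with DMSO and 100% = wells lacking PAFAH1B2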
Target sequence (P68402 whole entry, looked up): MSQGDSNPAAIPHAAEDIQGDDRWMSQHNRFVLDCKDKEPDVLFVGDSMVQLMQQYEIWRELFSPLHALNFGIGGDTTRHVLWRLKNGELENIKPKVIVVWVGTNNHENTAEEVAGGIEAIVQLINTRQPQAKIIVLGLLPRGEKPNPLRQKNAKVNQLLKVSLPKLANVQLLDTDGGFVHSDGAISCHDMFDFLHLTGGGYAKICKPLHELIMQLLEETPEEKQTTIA
HTRA1 inh: inhibitors of human serine peptidase HTRA1. inhibition, % at 5.96 µM. hit rate 0.5% among 340,000. recombinant HTRA1, FP-rhodamine activity-based probe, fluorescence polarization. Q92743. AID 504803; in the data active = inhibition above about 36%;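 note: 0% = enzyme with DMSO and 100% = wells lacking enzyme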
PAFAH1B3 inh: PAFAH1B3 (human) inhibition; recombinant PAFAH1B3, FP-rhodamine probe, fluorescence polarization; inhibition, % at 3.39 µM; hit rate 0.28% among 340,000; AID 492972;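 active = inhibition above the screen-wide average of all tested compounds plus 3 SD, cut at about 25% in these data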;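 note: 0% = enzyme with DMSO only and 100% = wells lacking PAFAH1B3 protein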
pPAFAH inh: pPAFAH (human) enzyme inhibition; Q13093; recombinant pPAFAH, FP-rhodamine probe fluorescence polarization; inhibition, % at 3.39 µM; hit rate 1.5% among 330,000; AID 463082;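 active = inhibition above the mean inhibition across the screen plus 3 SD, cut at about 25% in these data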;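 note: inhibitors block binding of the rhodamine activity-based probe so polarization drops; 0% = enzyme with DMSO and 100% = wells lacking pPAFAH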
Target sequence (Q13093 whole entry, looked up): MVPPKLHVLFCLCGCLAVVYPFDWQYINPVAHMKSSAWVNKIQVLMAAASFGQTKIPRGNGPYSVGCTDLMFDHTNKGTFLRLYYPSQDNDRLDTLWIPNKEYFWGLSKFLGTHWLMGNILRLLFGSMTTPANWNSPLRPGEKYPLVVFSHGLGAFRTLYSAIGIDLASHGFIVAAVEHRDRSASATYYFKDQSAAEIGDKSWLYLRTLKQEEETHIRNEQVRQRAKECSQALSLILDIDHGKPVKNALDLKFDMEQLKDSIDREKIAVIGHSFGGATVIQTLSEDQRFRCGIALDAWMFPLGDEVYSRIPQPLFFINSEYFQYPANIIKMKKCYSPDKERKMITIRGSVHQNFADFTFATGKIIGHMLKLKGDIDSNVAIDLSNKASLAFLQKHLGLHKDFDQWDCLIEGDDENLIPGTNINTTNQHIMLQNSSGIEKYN
DAGLB inhibitor: diacylglycerol lipase beta (human) inhibition; Q8NCG7; HEK293T DAGLB membrane lysate, EnzChek fluorogenic substrate; inhibition, % at 5.17 µM; hit rate 0.059% among 340,000; AID 504411; in the data active = inhibition above about 34%;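 note: 0% = enzyme with vehicle and 100% = wells lacking enzyme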
* marks the source's active call; other numbers are inactive results.

What do the screens show for `COC(=O)c1ccc(NS(=O)(=O)c2ccccc2)o1`?
PAFAH2 FP inh: 8; PAFAH1B2 inh: 5; HTRA1 inh: 0; PAFAH1B3 inh: 12; pPAFAH inh: 0; DAGLB inhibitor: 0

How did CCCCc1cc(=O)oc2cc(C)cc(OCC(=O)NC(Cc3ccc(Cl)cc3)C(=O)O)c12 (stereo not drawn) do in these assays?
PAFAH2 FP inh: -1; PAFAH1B2 inh: 30*; HTRA1 inh: -16; PAFAH1B3 inh: 4; pPAFAH inh: 6; DAGLB inhibitor: 7

How did CCOC(=O)C1CCN(C(=O)Nc2ccc3nc(-c4ccco4)c(-c4ccco4)nc3c2)CC1 do in these assays?
PAFAH2 FP inh: 21; PAFAH1B2 inh: 11; HTRA1 inh: 45*; PAFAH1B3 inh: 13; pPAFAH inh: 60*; DAGLB inhibitor: 5

What do the screens show for `CC(NC(=O)COC(=O)c1cc2ccccc2cc1O)c1ccccc1` (stereo not drawn)?
PAFAH2 FP inh: 6; PAFAH1B2 inh: -4; HTRA1 inh: -4; PAFAH1B3 inh: -1; DAGLB inhibitor: -2

Results for COC(=O)C(=C/C=C/N1CCOCC1)C(=O)OC ?
pPAFAH inh: 25*

What do the screens show for `COc1cccc(OC)c1C(=O)OCC(=O)NCC(C)C`?
PAFAH2 FP inh: 14; PAFAH1B2 inh: 8; HTRA1 inh: 3; PAFAH1B3 inh: 0; pPAFAH inh: 3; DAGLB inhibitor: -1

How did O=c1c2ccccc2[nH]c2ccc(O)cc12 do in these assays?
PAFAH2 FP inh: 18; PAFAH1B2 inh: 10; HTRA1 inh: 19; PAFAH1B3 inh: 14; pPAFAH inh: 29*; DAGLB inhibitor: -1

Results for CNCc1ccccc1Sc1cc(O)ccc1O ?
PAFAH2 FP inh: 1; PAFAH1B2 inh: 1; HTRA1 inh: 36; PAFAH1B3 inh: 5; pPAFAH inh: 25*; DAGLB inhibitor: 6

Results for Cc1cc(C(=O)O)ccc1-n1c(C)cc(C=C2C(=O)c3ccccc3C2=O)c1C ?
PAFAH2 FP inh: 22; PAFAH1B2 inh: 2; HTRA1 inh: -8; PAFAH1B3 inh: 8; pPAFAH inh: 17; DAGLB inhibitor: 4

What do the screens show for `N=C1/C(=C/c2ccc(OCc3ccccc3)cc2)C(=O)N=C2SC(CC(=O)N3CCOCC3)=NN12`?
PAFAH2 FP inh: -2; PAFAH1B2 inh: 28*; HTRA1 inh: -7; PAFAH1B3 inh: -2; pPAFAH inh: 9; DAGLB inhibitor: 4

How did CC1C(=O)N2CCCc3cc(S(=O)(=O)N4CCN(c5ccc(F)cc5)CC4)cc1c32 (stereo not drawn) do in these assays?
PAFAH2 FP inh: 7; PAFAH1B2 inh: 3; HTRA1 inh: -4; PAFAH1B3 inh: 5; pPAFAH inh: 0; DAGLB inhibitor: -1

What do the screens show for `Cc1ccc(-c2cc3ccccc3nc2N2CCOCC2)cc1`?
pPAFAH inh: 26*

How did Cc1ccsc1C(=O)OCC(=O)Nc1ccc(Cl)cc1C(F)(F)F do in these assays?
PAFAH2 FP inh: 51*; PAFAH1B2 inh: 3; HTRA1 inh: -5; PAFAH1B3 inh: 1; pPAFAH inh: 33*; DAGLB inhibitor: -12

Results for O=c1cc(O)nc(SCc2ccccc2)n1-c1ccccc1 ?
PAFAH2 FP inh: 9; PAFAH1B2 inh: -6; HTRA1 inh: -42; PAFAH1B3 inh: 0; pPAFAH inh: 11; DAGLB inhibitor: 9

What do the screens show for `CC1CCCCC1NC(=O)C(=O)NCC1CCCO1` (stereo not drawn)?
PAFAH2 FP inh: 0; PAFAH1B2 inh: -1; HTRA1 inh: -3; PAFAH1B3 inh: 13; pPAFAH inh: 3; DAGLB inhibitor: 4

What do the screens show for `CCCC(=O)NCc1ccc2c(c1)cc(C)n2C`?
PAFAH2 FP inh: -9; PAFAH1B2 inh: 0; HTRA1 inh: 7; PAFAH1B3 inh: -2; pPAFAH inh: 5; DAGLB inhibitor: 2

Results for CS(=O)(=O)c1ccc(C(=O)OCC(=O)Nc2cccc(S(=O)(=O)N3CCCC3)c2)cc1 ?
PAFAH2 FP inh: -2; PAFAH1B2 inh: -1; HTRA1 inh: 5; PAFAH1B3 inh: 3; pPAFAH inh: -2; DAGLB inhibitor: -1

Results for CC1CCc2[nH]c3ccc(C(=O)N(C)CC(=O)Nc4ccc(F)cc4)cc3c2C1 (stereo not drawn) ?
PAFAH2 FP inh: 49*; PAFAH1B2 inh: 39*; HTRA1 inh: -11; PAFAH1B3 inh: 7; pPAFAH inh: 10; DAGLB inhibitor: -3

Results for O=C(CC12CC3CC(CC(C3)C1)C2)Nc1ccccc1N1CCOCC1 ?
PAFAH2 FP inh: -9; PAFAH1B2 inh: 14; HTRA1 inh: -4; PAFAH1B3 inh: -12; pPAFAH inh: 5; DAGLB inhibitor: -3

How did CC(=O)Cc1nsc(NC(=O)c2ccc(COc3ccccc3Cl)o2)n1 do in these assays?
PAFAH2 FP inh: 0; PAFAH1B2 inh: 6; HTRA1 inh: -5; PAFAH1B3 inh: 1; pPAFAH inh: -4; DAGLB inhibitor: -1

What do the screens show for `COC(=O)c1cc(O)cc(OC)c1C(=O)c1c(O)cc(C)cc1O`?
PAFAH2 FP inh: 3; PAFAH1B2 inh: 3; HTRA1 inh: 6; PAFAH1B3 inh: 3; pPAFAH inh: 5; DAGLB inhibitor: -2

What do the screens show for `COC(=O)c1cc(NS(=O)(=O)c2ccc(N3CCCCCC3)c([N+](=O)[O-])c2)cc(C(=O)OC)c1`?
PAFAH2 FP inh: 6; PAFAH1B2 inh: 33*; HTRA1 inh: -33; PAFAH1B3 inh: 4; pPAFAH inh: 9; DAGLB inhibitor: 5

How did CCN1CCN(S(=O)(=O)c2ccc(Cl)c(C(=O)NC3CCCCC3)c2)CC1 do in these assays?
PAFAH2 FP inh: -1; PAFAH1B2 inh: 28*; HTRA1 inh: -4; PAFAH1B3 inh: 5; pPAFAH inh: 1; DAGLB inhibitor: -1

What do the screens show for `COc1ccc(S(=O)(=O)Nc2ccc3c(c2)C(=O)N([C@H](C)CO)C[C@H](C)[C@@H](CN(C)S(=O)(=O)c2cccs2)O3)cc1`?
PAFAH2 FP inh: 8; PAFAH1B2 inh: 26*; HTRA1 inh: -11; PAFAH1B3 inh: 7; pPAFAH inh: 5; DAGLB inhibitor: -1

What do the screens show for `COc1ccc(C)cc1Nc1n[n+](-c2ccccc2)c(-c2c(OC)ccc3ccccc23)s1`?
PAFAH2 FP inh: 5; PAFAH1B2 inh: 0; HTRA1 inh: -17; PAFAH1B3 inh: 5; pPAFAH inh: 14; DAGLB inhibitor: 5

Results for COc1cc(/C=N/Nc2cccc(C)c2)ccc1OC(=O)c1cccs1 ?
PAFAH2 FP inh: 4; PAFAH1B2 inh: 1; HTRA1 inh: 35; PAFAH1B3 inh: 12; pPAFAH inh: 0; DAGLB inhibitor: 1

Results for CCOc1ccc(S(=O)(=O)N2CCCCC2)cc1NC(=O)Cc1cc(OC)c(OC)c(OC)c1 ?
HTRA1 inh: -6; DAGLB inhibitor: -2

What do the screens show for `O=C(C[C@H]1C/C=C\CC[C@H](Cc2ccc(F)cc2)C(=O)OC[C@H]2CCCN2C1=O)N[C@@H](CO)Cc1ccccc1`?
PAFAH2 FP inh: 23; PAFAH1B2 inh: 7; HTRA1 inh: -5; PAFAH1B3 inh: -2; pPAFAH inh: 27*; DAGLB inhibitor: 3

Assay outcomes: PubChem BioAssay, The Scripps Research Institute Molecular Screening Center
